Experimental data reported in PubChem BioAssay AID1345085 (National Center for Advancing Translational Sciences (NCATS), 2018).
Inconclusive results are not listed. Calls of active or inactive are those of the source. Calls come from the whole dose curve; as a rule, active = well fitted cell-killing curve with a large enough effect; inconclusive = small, poorly fitted or top-dose-only effect, or effect the other way; inactive = no such curve, though single readings can be large or run the other way.

Tested on: PA-1
Assay: Confirmatory qHTS for gynecologic anti-cancer compounds from libraries of approved drugs and bioactive compounds; note: nearly all actives have a fitted effect of over 55% in size
Settings: gynecologic cancer cell panel viability, ATPlite luminescence, 48 h; series mostly up to 57.6 µM
Summary of the method: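 ATPlite luminescence read-out of cell viability; IC50 from 11-point 1:3 titrations, 57.5 uM to 0.977 nM, 48 h compound exposure at 37 C, 5% CO2. Cells seeded at 1,000/well 16 h before dosing.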
Potency is the fitted concentration of half-maximal effect.

Structure (SMILES): N#CC1(c2cccc(C(=O)Nc3cc(Oc4ccc5nc(NC(=O)C6CC6)sc5n4)ccc3F)c2Cl)CC1
- Potency: 8.63 µM (active)

Structure (SMILES): CC(=O)OC12COC1CC(O)C1(C)C(=O)C(O)C3=C(C)C(OC(=O)C(O)C(NC(=O)OC(C)(C)C)c4ccccc4)CC(O)(C(OC(=O)c4ccccc4)C21)C3(C)C (stereo not drawn)
- Potency: 0.0077 µM (active)

Structure (SMILES): O=c1[nH]c(=O)n([C@H]2C[C@H](O)[C@@H](CO)O2)cc1F
- Potency: 0.109 µM (active)

Structure (SMILES): CC(C)c1nn(-c2c(Cl)cccc2Cl)c2nc(Cc3ccc(OCCO)cc3)[nH]c(=O)c12
- Potency: 0.0968 µM (active)

Structure (SMILES): NS(=O)(=O)OC[C@@H]1C[C@@H](n2ccc3c(N[C@H]4CCc5ccccc54)ncnc32)C[C@@H]1O
- Potency: 0.685 µM (active)

Structure (SMILES): CNC1CCC(N(Cc2cccc(-c3ccncc3)c2)C(=O)c2sc3ccccc3c2Cl)CC1 (stereo not drawn)
- Potency: 24.3 µM (active)

Structure (SMILES): O=C(NOC[C@H](O)CO)c1ccc(F)c(F)c1Nc1ccc(I)cc1F
- Potency: 3.85 µM (active)

Structure (SMILES): CNC(=O)c1ccccc1Nc1nc(Nc2ccc(N3CCOCC3)cc2OC)ncc1Cl
- Potency: 1.72 µM (active)

Structure (SMILES): CC(C)n1c(/C=C/[C@@H](O)C[C@@H](O)CC(=O)O)c(-c2ccc(F)cc2)c2ccccc21
- Potency: 24.3 µM (active)

Structure (SMILES): CCn1cc(-c2ccnc3[nH]c(-c4cccc(CN(C)C)c4)cc23)c(-c2ccc(NC(=O)N(C)C)cc2)n1
- Potency: 8.41 µM (active)

Structure (SMILES): COc1cc(N2CCC(N3CCN(C)CC3)CC2)ccc1Nc1ncc(Cl)c(Nc2ccccc2S(=O)(=O)C(C)C)n1
- Potency: 3.43 µM (active)

Structure (SMILES): Nc1nccc(Oc2ccc(NC(=O)c3c[nH]cc(-c4ccc(F)cc4)c3=O)cc2F)c1Cl
- Potency: 3.06 µM (active)

Structure (SMILES): COc1cc(Nc2ncc(F)c(Nc3ccc4c(n3)N(COP(=O)(O)O)C(=O)C(C)(C)O4)n2)cc(OC)c1OC
- Potency: 9.68 µM (active)

Structure (SMILES): Cc1cnc(Nc2cccc(CN3CCOCC3)c2)nc1Nc1cccc(S(=O)(=O)NC(C)(C)C)c1
- Potency: 3.85 µM (active)

Structure (SMILES): Cn1cc(-c2ccc3ncc(Cc4ccc5ncccc5c4)n3n2)cn1
- Potency: inactive

Structure (SMILES): Nc1nc(Cl)nc2c1ncn2C1OC(CO)C(O)C1F (stereo not drawn)
- Potency: 0.685 µM (active)

Structure (SMILES): CC[C@H](CC#N)OC(=O)N[C@@H](C)c1cccc(NC(=O)Nc2ccc(-c3cnco3)c(OC)c2)c1
- Potency: 0.217 µM (active)

Structure (SMILES): Nc1ccn([C@@H]2O[C@H](CO)[C@@H](O)C2(F)F)c(=O)n1
- Potency: 0.0611 µM (active)

Structure (SMILES): Cc1nc(NC(=O)N2CCCC2C(N)=O)sc1-c1ccnc(C(C)(C)C(F)(F)F)c1 (stereo not drawn)
- Potency: 27.3 µM (active)

Structure (SMILES): COc1cc(C(=O)N2CCC(N3CCN(C)CC3)CC2)ccc1Nc1ncc2c(n1)N(C)c1ccccc1C(=O)N2C
- Potency: 9.68 µM (active)

Structure (SMILES): Cc1nc(N)nc(N)c1-c1ccc(Cl)c(Cl)c1
- Potency: 1.37 µM (active)

Structure (SMILES): CCc1nc(C(N)=O)c(Nc2ccc(N3CCC(N4CCN(C)CC4)CC3)c(OC)c2)nc1NC1CCOCC1
- Potency: 1.06 µM (active)

Structure (SMILES): O=C(CCCCCCNC(=O)c1cnc(N(c2ccccc2)c2ccccc2)nc1)NO
- Potency: 3.06 µM (active)

Structure (SMILES): CC(C)Oc1ccc2c(=O)c(-c3ccccc3)coc2c1
- Potency: 17.2 µM (active)

Structure (SMILES): CCC1=CC2CN(C1)Cc1c([nH]c3ccccc13)[C@@](C(=O)OC)(c1cc3c(cc1OC)N(C)[C@H]1[C@@](O)(C(=O)OC)[C@H](OC(C)=O)[C@]4(CC)C=CCN5CC[C@]31[C@@H]54)C2 (stereo partly drawn)
- Potency: 0.053 µM (active)

Structure (SMILES): O=C(NCC(O)CO)c1ccncc1Nc1ccc(I)cc1F (stereo not drawn)
- Potency: 0.0611 µM (active)

Structure (SMILES): CN1C2CCC1CC(OC(=O)[C@H](CO)c1ccccc1)C2 (stereo partly drawn)
- Potency: inactive

Structure (SMILES): Cc1cc(C(C)Nc2ccccc2C(=O)O)c2nc(N3CCOCC3)cc(=O)n2c1 (stereo not drawn)
- Potency: 21.7 µM (active)
